# Imprint erasure = induces erasure of genomic imprints in mouse ES cells; mouse ES Peg3-LacZ reporter, beta-gal luminescence, 40 h; Potency, µM (highest dose often 60.7 µM), for inactives: at the top dose activity change, positive = activation, hits mostly activators; 110,000 compounds, 0.02% hits
#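 Gelatin-coated wells received 300 freshly trypsinized female ES cells with a Peg3LacZ-Neo reporter on the maternal allele, then incubated 40 hours at 37C. BetaGlo was added for 5 minutes at room temperature before a single luminescence read.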
# TSHR ag = activates the human thyroid stimulating hormone receptor | 73,000 compounds, 0.48% hits | Potency, µM (doses to about 57.1 µM), without a hit: at the top dose activation, actives largely listed as activators | P16473 | HEK293-CNG-TSHR cells (CNG channel as cAMP sensor), membrane potential dye, cAMP | AID 926; active = well fitted activation curve with a large enough effect in the main read-out, with a control signal flat, not every such curve was filed as active; inconclusive = small, poorly fitted or top-dose-only effect, or a change in a side signal; inactive = no such curve, though single readings can be large or run the other way; % of control where 0% means no effect;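 also: the control signal comes from parental cells without the receptor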
# Target sequence (P16473 whole entry, looked up): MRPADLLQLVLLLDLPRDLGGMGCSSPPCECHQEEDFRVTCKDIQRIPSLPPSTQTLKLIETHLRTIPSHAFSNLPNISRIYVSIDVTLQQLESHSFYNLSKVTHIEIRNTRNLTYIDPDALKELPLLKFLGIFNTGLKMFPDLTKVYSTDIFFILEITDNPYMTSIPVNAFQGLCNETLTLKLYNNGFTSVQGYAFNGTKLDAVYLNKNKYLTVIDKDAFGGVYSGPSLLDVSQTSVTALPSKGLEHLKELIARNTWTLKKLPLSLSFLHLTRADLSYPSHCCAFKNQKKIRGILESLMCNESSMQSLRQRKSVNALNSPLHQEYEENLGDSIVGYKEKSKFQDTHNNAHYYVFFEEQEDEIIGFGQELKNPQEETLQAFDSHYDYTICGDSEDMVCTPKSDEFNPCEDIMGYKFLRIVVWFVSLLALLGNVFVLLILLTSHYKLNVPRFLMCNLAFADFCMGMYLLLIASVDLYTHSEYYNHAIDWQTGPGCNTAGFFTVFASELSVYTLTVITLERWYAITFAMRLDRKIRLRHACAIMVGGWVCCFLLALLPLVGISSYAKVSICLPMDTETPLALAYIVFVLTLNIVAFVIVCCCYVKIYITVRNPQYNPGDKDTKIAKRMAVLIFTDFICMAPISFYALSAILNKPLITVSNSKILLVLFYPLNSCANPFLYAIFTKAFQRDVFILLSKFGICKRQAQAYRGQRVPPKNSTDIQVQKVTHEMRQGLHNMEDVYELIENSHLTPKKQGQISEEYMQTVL
#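 HEK 293 cells stably expressing TSHR and a modified CNG channel, with CNG-only parental cells as counterscreen, were preloaded 60 min at room temperature with membrane potential dye containing 100 uM RO 20-1724. Compound exposure was 30 min, and depolarization was read as fluorescence at 590 nm.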
# IkB signaling = inhibitors of IkB signaling in ABC-DLBCL cells; ABC-DLBCL IkBa-CBG/CBR dual luciferase ratio, 4 h; response scale: scaled: untreated 0%, proteasome inhibitor 100%; Potency, µM (titrated, usually from 57.1 µM), for inactives: top-dose IkBa stabilization activation; 110,000 compounds, 0.04% hits; AID 445; active = well fitted curve in the direction sought with a large enough effect in the signal ratio, not every such curve was filed as active; inconclusive = small, poorly fitted or top-dose-only effect, or a change in a side signal; the % refers to the signal ratio;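 also: the direction sought is a rising ratio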
#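 In this assay, an IκBα–CBG68 fusion accumulates when IKK-driven degradation is blocked; native CBR normalizes for cell number. OCI-Ly3 cells were treated 4 h with compound and doxycycline, then green and red light read after Chroma-Glo addition.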
# HEK293 cAMP ctrl = parental HEK293 cAMP activation (counter-screen); parental HEK293 CNG cAMP sensor, membrane potential fluorescence; AID 938; 73,000 compounds, 2.5% hits; Potency, µM (highest dose often 57.1 µM), for the others: top-dose activation, hits mostly activators; also: % of control where 0% means no effect; nearly all actives have a fitted effect of over 55% in size
#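 Parental HEK 293 cells stably expressing a cAMP-gated CNG channel were loaded with membrane potential dye containing 100 uM RO 20-1724 for 60 min. Compound added for 30 min; depolarization read as fluorescence intensity at 590 nm.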
# p53ts 32C tox = cytotoxicity in p53ts cells at permissive temperature. H1299-p53A138V at 32C, ATP luminescence viability, 24 h. Potency, µM (doses to about 46.1 µM), for inactives: at the top dose activity change, negative = cytotoxicity, hits mostly cytotoxic. 130,000 compounds, 0.93% hits. AID 924;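 also: 0% = DMSO and -100% = full killing by reference compound; nearly all actives have a fitted effect of over 55% in size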
#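 H1299-p53 A138V cells (temperature-sensitive p53) exposed 24 h to up to 46 uM compound at 32C, where p53 is wild-type in conformation. Viability read as ATP luminescence and normalised to DMSO and 100 uM tamoxifen. AC50 fitted with the Hill equation.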
# p53ts 39C kill = cytotoxicity in p53ts cells at nonpermissive temperature | 130,000 compounds, 1.5% hits | AID 902 | Potency, µM (doses to about 46.1 µM), for inactives: top-dose activity change, negative = cell killing, hits mostly cytotoxic | H1299-p53A138V viability at 39C, ATP luminescence, 24 h; also: % is scaled to controls: 0 for no effect and ±100 for the full control effect; nearly all actives have a fitted effect of over 55% in size
# An asterisk follows results filed as active; ? = inconclusive; . = no result given; [ ] = another dose, or the depositor's remark. This is a sample that favours compounds with a hit; in the whole collection about 3.1% have one here. Unless noted, calls follow the shape of the dose curve; as a rule, active = well fitted curve in the direction sought with a large enough effect; inconclusive = small, poorly fitted or top-dose-only effect, or another doubt; inactive = no such curve, though single readings can be large; an effect the other way counts as inactive or inconclusive. Potency is read from the fitted curve at half-maximal effect.
SMILES,Imprint erasure,TSHR ag,IkB signaling,HEK293 cAMP ctrl,p53ts 32C tox,p53ts 39C kill
COc1ccc(-c2cc(C(=O)N3CCN(c4ccccn4)CC3)c3ccccc3n2)cc1,-20.9%,.,?,8.2%,12.6µM*,12.6µM*
O=C(O)CCCCCC[C@@H]1C(=O)NC(=O)N1CC[C@@H](O)C1CCCCC1,.,?,11.0%,2µM*,.,.
CCc1cc2c(=O)c(-c3ccc4c(c3)OCCO4)coc2cc1OC(=O)c1ccco1,-36.9%,?,-1.7%,?,5.01µM*,7.94µM*
COc1ccc(CN(CC2CCCO2)C(=O)CN2C(=O)C(C)Oc3ccc(C)cc32)cc1OC (stereo not drawn),.,.,.,.,-14.6%,-6.1%
CN1CCC[C@@H](CC2c3ccccc3Sc3ccccc32)C1,6.8%[16.8 µM],?,1.8%[25.6 µM],?,-3.5%[20.6 µM],?
CCCCn1c(/C=N/Nc2nc3ccccc3[nH]2)nc2ccccc21,.,.,.,.,.,-8.4%
O=C(O)CCCC[C@H]1CCSS1,.,10.4%,1.7%,15.5%,-6.0%,4.8%
NC(=O)c1ccccc1N/C=C/C(=O)c1ccccc1,-86.8%,-1.2%,?,6.4%,5.01µM*,10µM*
O=C(C1CCCCC1)N(Cc1ccccc1)c1ccccn1,-27.5%,16.0%,-0.6%,14.4%,-1.4%,5.8%
CC(C)(C)c1cc(O)c(C(C)(C)C)cc1O,-9.6%,25.8%,1.0%,0.4%,-18.4%,3.3%
O=C(NCCc1nc2ccccc2n1CCCOc1ccc(Cl)cc1)C1CCCCC1,-5.1%[10.9 µM],.,?,.,?,15.8µM*
COC(=O)c1cccc(CSc2nnc(-c3ccco3)n2-c2ccccc2)c1,-12.0%,?,0.3%,20µM*,-1.1%,0.4%
COCCCn1c2nc3ccccc3nc2c2c(=O)n(Cc3ccccc3Cl)cnc21,1.8%,?,2.5%,25.1µM*,7.7%,-0.6%
Cc1ccc(Sc2ccc(N3CCC(C(=O)Nc4cc(C)cc(C)c4)CC3)nn2)cc1,-1.1%[10.9 µM],.,?,.,?,12.6µM*
CCN(c1ccccc1)c1nnc(NC(=O)Nc2ccc(C)cc2)s1,-8.3%[10.9 µM],.,1.5%,.,-1.5%,2.4%
COc1ccc(OC)c(NC(=O)c2nc(S(=O)(=O)Cc3ccc(F)cc3)ncc2Cl)c1,-35.5%[10.9 µM],.,-1.6%,.,?,10µM*
COc1ccc(CN(C(=O)CN2C(=O)C(C)Oc3ccccc32)C2CCCC2)c(OC)c1 (stereo not drawn),-16.9%,?,3.8%,25.1µM*,14.5%,0.7%
COc1cccc(O)c1O,-58.8%,.,.,.,5.01µM*,6.31µM*
Cc1ccccc1OCc1nc2ccccc2c(=O)n1/N=C/c1ccco1,-39.7%,?,?,15.8µM*,-4.9%,-11.7%
Cc1ccc2c(=O)cc(C(=O)Nc3cccc(C(F)(F)F)c3)oc2c1C,-6.8%[10.9 µM],.,-1.4%,.,4.2%,-13.4%
Cc1nc2ccccc2c(=O)n1NS(C)(=O)=O,-4.2%,-0.6%,0.7%,5.5%,0.2%,2.7%
CC(=O)Nc1cccc(NC(=O)CSc2ncc(-c3ccc(Cl)cc3)n2Cc2ccco2)c1,-14.7%,?,?,25.1µM*,?,12.6µM*
O=C(Cn1c(=O)n(Cc2ccc3c(c2)OCO3)c(=O)c2ccc(C(=O)NC3CCCCC3)cc21)Nc1ccccc1F,-5.5%[10.9 µM],.,?,.,11.5%,-29.3%
COc1ccc(-c2cc(=O)c3ccccc3s2)cc1,-68.9%,?,6.1%,?,12.6µM*,25.1µM*
Cc1ccc(C)c(CSc2nnc3[nH]c(=O)cc(-c4ccccc4)n23)c1,2.0%[10.9 µM],.,?,.,-6.3%,-22.4%
SMILES,Imprint erasure,TSHR ag,IkB signaling,HEK293 cAMP ctrl,p53ts 32C tox,p53ts 39C kill
O=S(=O)(c1ccc2ccccc2c1)n1nc(-c2ccco2)nc1NCc1ccc(F)cc1,-7.1%[10.9 µM],.,?,.,4.1%,0.7%
CCC(C(=O)NC1CCCCC1)n1c(SCc2cccc(C)c2)nc2ccncc21 (stereo not drawn),-4.4%[10.9 µM],.,1.4%,.,12.6µM*,10µM*
CCOC(=O)CNc1ncnc2nc[nH]c12,-77.6%,?,?,?,7.94µM*,?
Fc1ccc([C@H]2CCNCC2COc2ccc3c(c2)OCO3)cc1 (stereo partly drawn),-15.6%,.,.,.,0.5%,-25.5%
CCOC(=O)N1CCN(C(=O)c2cc(-c3ccc(OCC)cc3)nc3ccccc23)CC1,-17.4%,17.6%,-0.3%,17.3%,5.01µM*,10µM*
CC(C)CC(=O)NCC(c1ccc2c(c1)OCO2)N1CCN(c2ccccc2)CC1 (stereo not drawn),4.6%[10.9 µM],.,-0.2%,.,0.1%,-33.4%
O=C(Nc1ccc(F)cc1)c1ccc(S(=O)(=O)NCC2CCCO2)cc1 (stereo not drawn),-9.6%,?,-0.5%,3.16µM*,-1.2%,-12.9%
CCOc1cccc(NC(=O)C2CC(=O)N(C)C(=Nc3ccc(F)cc3)S2)c1 (stereo not drawn),-15.3%[10.9 µM],.,?,.,1.3%,-11.8%
CC(CCc1ccccc1)NC(=O)C1CCCN(C(=O)c2cc3sccc3n2C)C1 (stereo not drawn),-19.3%,?,?,?,-7.7%,17.8%
N#Cc1ccc(S(=O)(=O)N2CCC(Oc3cccc(C(F)(F)F)c3)CC2)cc1,-11.2%[10.9 µM],.,?,.,0.8%,-6.1%
C[C@@](N)(Cc1c[nH]c2ccccc12)C(=O)O,3.1%[10.9 µM],-0.7%[11.4 µM],-0.9%[11.4 µM],-1.3%[11.4 µM],5.5%[9.22 µM],8.7%[9.22 µM]
CCOc1ccc(NC(=O)Nc2cccc(C)n2)cc1,3.8%[10.9 µM],.,-4.0%,.,-22.0%,?
Cc1nn(C)cc1/C=C/C(=O)c1cccs1,.,.,.,.,12.6µM*,?
Cc1sc2nc(SCC(=O)NCc3ccco3)n(-c3ccccc3)c(=O)c2c1C,-5.4%,.,-0.8%,-7.5%,-3.6%,-12.8%
CCOC(=O)c1cnc(-n2nc(C)cc2C)nc1NC(C)c1ccccc1 (stereo not drawn),14.4%,?,?,25.1µM*,10.3%,-2.8%
CCCOC(=O)Nc1nc2ccccc2o1,.,-4.4%,?,12.1%,10µM*,?
CCSc1ncc(Cl)c(C(=O)Nc2c(C(=O)Nc3cccc(C)c3)oc3ccccc23)n1,-4.4%[10.9 µM],.,-0.8%,.,-2.1%,-0.9%
CC1CCN(CC(=O)Nc2sc3c(c2C#N)CCC3)CC1,8.1%,?,-1.2%,7.94µM*,5.3%,-8.5%
O=C(O)CCC(=O)OC[C@@H](NC(=O)C(Cl)Cl)C(O)c1ccc([N+](=O)[O-])cc1 (stereo partly drawn),-8.6%,.,.,.,9.1%,11.4%
CCOC(=O)c1c(C)oc2ncnc(Nc3cccc(C(F)(F)F)c3)c12,-11.5%[10.9 µM],.,-0.6%,.,-9.3%,-17.3%
C=CCn1c(SC(C)C(=O)NCc2ccc3c(c2)OCO3)nnc1C1CCCCC1 (stereo not drawn),-5.7%,?,1.5%,2.51µM*,6.3%,3.0%
COc1ccc(N2CCN(Cc3nc4c(c(=O)[nH]c(=O)n4C)n3Cc3ccccc3F)CC2)cc1,?,.,0.7%,.,-3.9%,33.1%

# Screens (PubChem)
